These results are taken from PubChem BioAssay AID1992 (Sanford-Burnham Center for Chemical Genomics, 2009).

Structures are written as SMILES. The whole screen tested about 50,000 compounds, of which about 350 (0.7%) were called active. Rule as the data show it: active = inhibition above about 60%; inactive = the rest. Only a selection was taken, and actives are over-represented in it overall.

The target of the experiment is Dual specificity protein phosphatase 3 (Homo sapiens) (UniProt P51452). As to the kind of experiment: human DUSP3 activity blockers – biochemical, colorimetric, HTS, primary screen (AID 1992). The settings on record: recombinant VHR phosphatase, colorimetric substrate read-out; at 20 µM; hits give high values.
Sequence of Dual specificity protein phosphatase 3 (Homo sapiens) (P51452 whole entry, looked up): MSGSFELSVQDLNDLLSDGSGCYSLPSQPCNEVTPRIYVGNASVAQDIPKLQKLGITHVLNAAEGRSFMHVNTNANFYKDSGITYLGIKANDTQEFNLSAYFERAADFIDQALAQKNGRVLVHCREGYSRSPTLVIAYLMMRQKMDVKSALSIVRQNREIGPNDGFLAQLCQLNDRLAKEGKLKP
Consider `COc1ccc(C2=C/C(=C/c3cccc(OC)c3OC(C)=O)C(=O)O2)cc1`, for which the inhibition is 2.4% (inactive). As for `COc1cccc(C2/C(=C(\O)c3ccc(Cl)cc3)C(=O)C(=O)N2c2cccnc2)c1` (centres undefined), the inhibition is -0.3% (inactive).

For the molecule `O=C(/C=C\Nc1ccccn1)c1ccc2c(c1)OCO2`, the inhibition is -7.8% (inactive). To `COc1ccc(C2C(C(=O)/C=C/c3ccccc3)=C(O)C(=O)N2CCCCCC(=O)O)c(OC)c1` (centres undefined) belongs 29.2% (inactive); to `O=C(CN(c1cccc(Br)c1)S(=O)(=O)c1ccccc1)N1CCOCC1`, -30.2% (inactive); to `Nc1nnc(SCC(=O)NCc2ccccc2)s1`, -7% (inactive).

`O=c1[nH]c(=O)n(-c2ccc(Cl)cc2)c(O)c1/C=C1/C=CC=N1`: the inhibition is 37.9% (inactive).

As to `COc1ccc(N2C(=O)NC(=O)/C(=C/c3cccn3-c3ccc([N+](=O)[O-])cc3)C2=O)cc1`, the inhibition was -13.8% (inactive). As to `Cc1c(C#N)sc2nc(-c3ccccc3)nc(/N=C/N(C)C)c12`, the inhibition is -22.8% (inactive). For the molecule `CCOC(=O)c1c(NC(=O)Cc2ccc(Cl)cc2)sc(C(=O)Nc2cccc(OC)c2)c1C`, the inhibition was -1.7% (inactive). As to `COc1cccc(NC(=O)CN(c2cccc([N+](=O)[O-])c2)S(=O)(=O)c2ccccc2)c1`, the inhibition was -23.4% (inactive). On to `COc1ccc(OC)c(-n2c(O)c(C=Nc3cccc(C)c3)c(=O)[nH]c2=O)c1`, for which the inhibition was -17.5% (inactive). As for `O=C(O)CCC(=O)Nc1cc(Cl)cc(Cl)c1`, the inhibition is 11.1% (inactive). `Cc1cc(NC(=O)C2CCCCC2)cc(C)c1O`: the inhibition was -10.1% (inactive). Regarding `S=c1n(CN2CCOCC2)nc(-c2ccccc2Cl)n1-c1ccccc1`, the inhibition was -3.8% (inactive). `CC1=NN(c2ccc(S(N)(=O)=O)cc2)C(=O)/C1=C\c1ccc(-c2ccc(Cl)c(C(=O)O)c2)o1`: the inhibition is -1.9% (inactive). For the molecule `O=C(Nc1cccc(Br)c1)C(=O)NC1CCCC1`, the inhibition is -18.7% (inactive).

Take `C/C(=C\C(=O)c1ccc(Br)cc1)Nc1ccccc1F`: the inhibition was 4.7% (inactive).

Turning to `Cc1ccc(NC(=O)CC2SC(N)=NC2=O)c([N+](=O)[O-])c1` (centres undefined), the inhibition is 24.8% (inactive). `CCCOc1ccc(C(=O)Nc2ccc(N(CC)CC)cc2)cc1`: the inhibition was -10.9% (inactive).

As for `C=CCN1C(=O)/C(=C\c2cccn2-c2cccc([N+](=O)[O-])c2)C(=O)NC1=S`, the inhibition was 85.9% (active).

With `O=C(Nc1ccccc1C(=O)O)c1ccc(NC(=O)c2cccs2)cc1`, the inhibition is -7.6% (inactive). On to `CCC(=O)N(CCC1(c2ccc(F)cc2)CCOC(C)(C)C1)Cc1ccc(OC)c(OC)c1` (centres undefined), for which the inhibition is -8.3% (inactive). Turning to `COc1ccccc1C1CC(c2ccc(F)cc2)=NN1c1ccccc1` (centres undefined), the inhibition is -3.2% (inactive). In the case of `CCCOC(=O)c1ccc(NC(=O)c2ccc(OCc3ccccc3)cc2)cc1`, the inhibition is 109% (active). As to `COc1ccc(N/C(C)=C/C(=O)c2ccc(F)cc2)cc1`, the inhibition is -8.4% (inactive). Take `CN(C)/C=C(/Cl)C=C1C(=O)c2ccccc2C1=O`: the inhibition was -2.3% (inactive). For `COc1ccc(C(=O)Nc2ccc3nn(-c4ccc(C)c(Cl)c4)nc3c2)cc1[N+](=O)[O-]`, the inhibition is -21.1% (inactive). Consider `CC(C)(C)OC(=O)NC(Cc1c[nH]c2ccccc12)C(=O)N1CCOCC1` (centres undefined), for which the inhibition is 4.4% (inactive). In the case of `CCN(C=NC1=NN(c2ccccc2)CC1)CC`, the inhibition was 2.7% (inactive). Take `O=C(Nc1cccc(O)c1)c1cccnc1`: the inhibition was -14.8% (inactive). In the case of `CCOC(=O)C1=C(C)N=c2s/c(=C\c3cc(OC)c(O)c(OC)c3)c(=O)n2C1c1ccccc1` (centres undefined), the inhibition is 35.5% (inactive). In the case of `CCn1c(=O)c(C(=O)Nc2ccccc2Br)c(O)c2ccccc21`, the inhibition is -20.9% (inactive). Turning to `Cc1cc(C)cc(OCCCCNC(C)(C)C)c1`, the inhibition is -33.4% (inactive). Turning to `Cc1ccc(C2=C/C(=C\c3cccnc3)C(=O)O2)cc1`, the inhibition is 14.8% (inactive). Consider `CC(=O)c1sc(NC(=O)c2cc(Cl)ccc2[N+](=O)[O-])nc1C`, for which the inhibition was 4.8% (inactive). Take `CC(=O)c1nc2cc([N+](=O)[O-])ccc2n1Cc1ccccc1`: the inhibition is -31% (inactive). On to `CCCCCOC(=O)CSc1nnc(-c2ccccc2Cl)o1`, for which the inhibition is -27.4% (inactive).

For the molecule `COc1ccccc1/C=N/NC(=O)CCc1c(C)n[nH]c1C`, the inhibition is -1.8% (inactive).

For the molecule `Cc1cc(/C=C2/NC(=S)NC2=O)c(C)n1-c1ccc(N2CCOCC2)cc1`, the inhibition was 61.6% (active). Consider `CCOC(=O)COc1ccc(/C=N\n2nnnc2N)cc1OC`, for which the inhibition is -44.1% (inactive). As to `Cc1ccc(/C=C2/C=C(c3ccccc3)OC2=O)o1`, the inhibition is 74.2% (active). In the case of `COc1ccc(NC(=O)/C=C/c2cccc([N+](=O)[O-])c2)cc1` it was -2.5% (inactive); in that of `O=C(NCc1ccccn1)Nc1ccc(Cl)cc1`, 25.4% (inactive); in that of `C=CCN1C(=O)/C(=C\c2cc(OC)c(O)c([N+](=O)[O-])c2)C(=O)NC1=S`, 3.8% (inactive). In the case of `Cc1ccc(S(=O)(=O)c2ccc(Oc3ccc(Cl)cc3)cc2)cc1` it was -26.6% (inactive). To `COC(=O)C1=NNC2(C)C(=O)N(c3ccccc3OC)C(=O)C12` (centres undefined) belongs 97% (active); to `O=C1NC(=O)C(=Cc2cccc(OCc3ccccc3)c2)C(=O)N1`, -24.8% (inactive); to `O=[N+]([O-])c1nonc1NCn1nnc2ccccc21`, -8% (inactive). Take `CC(C)(C)c1ccc(/C=N/NC(=O)Cc2cccc3ccccc23)cc1`: the inhibition was -3.8% (inactive). Take `O=C1N=c2ccc(I)cc2=C1c1[nH]c(=S)[nH]c1O`: the inhibition was -37.4% (inactive). For the molecule `Cc1c(N(C(=O)c2cccc(Cl)c2)C(C)C)c(=O)n(-c2ccccc2)n1C`, the inhibition was -7.9% (inactive).

As to `COc1cc(NC(=O)c2ccc(-c3ccc([N+](=O)[O-])cc3C)o2)ccc1NC(=O)c1ccco1`, the inhibition was -3.8% (inactive). `CCOC(=O)C(=O)C1CCc2c([nH]c3ccc(C)cc23)C1=O` (centres undefined): the inhibition was -0.5% (inactive).

On to `C/C(=N\NC(=O)c1cccc(Cl)c1)c1ccccc1O`, for which the inhibition was -3.8% (inactive). As for `COc1ccc(C2CC(c3ccccc3)=NN2c2ccccc2OC)cc1` (centres undefined), the inhibition was 8.3% (inactive).

Regarding `C/C(=N/NC(=O)c1ccccc1C)c1ccc(NC(=O)C(F)(F)F)cc1`, the inhibition is -15.5% (inactive).

For `CCOc1ccc(-c2cc(C(=O)Nc3ccncc3)c3ccccc3n2)cc1`, the inhibition was -20.9% (inactive). Turning to `CCOC(=O)c1c(NC(=O)c2ccccc2C)sc(C(=O)Nc2ccccc2OC)c1C`, the inhibition was -2.4% (inactive).

For orientation: inhibition means the drop in the measured response relative to a control, in per cent.
